Rows were chosen to be rich in hits. Some 31% of all compounds tested hit in one or more screens of this group.
CYP2C19 act = cytochrome P450 2C19 (human) activation. recombinant CYP2C19, luciferin-H EGE luminescence; stronger effect = higher value; 0 = fully inhibited enzyme, 1 = untreated enzyme. activation factor at 5 µM. 96,000 tested, under 10 active. AID 1025;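 active = activation factor of at least 2 at 5 µM in the primary screen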
CYP2C9 act = CYP2C9 (human) activation; P11712; recombinant CYP2C9, luciferin-H conversion, luminescence; stronger effect = higher value; factor 1 = untreated enzyme, 0 = blocked; activation factor at 5 µM; actives 1.4% (n = 96,000); AID 1024;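 active = activation factor of 2 or more for CYP2C9 at a 5 µM dose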
Target sequence (P11712 whole entry, looked up): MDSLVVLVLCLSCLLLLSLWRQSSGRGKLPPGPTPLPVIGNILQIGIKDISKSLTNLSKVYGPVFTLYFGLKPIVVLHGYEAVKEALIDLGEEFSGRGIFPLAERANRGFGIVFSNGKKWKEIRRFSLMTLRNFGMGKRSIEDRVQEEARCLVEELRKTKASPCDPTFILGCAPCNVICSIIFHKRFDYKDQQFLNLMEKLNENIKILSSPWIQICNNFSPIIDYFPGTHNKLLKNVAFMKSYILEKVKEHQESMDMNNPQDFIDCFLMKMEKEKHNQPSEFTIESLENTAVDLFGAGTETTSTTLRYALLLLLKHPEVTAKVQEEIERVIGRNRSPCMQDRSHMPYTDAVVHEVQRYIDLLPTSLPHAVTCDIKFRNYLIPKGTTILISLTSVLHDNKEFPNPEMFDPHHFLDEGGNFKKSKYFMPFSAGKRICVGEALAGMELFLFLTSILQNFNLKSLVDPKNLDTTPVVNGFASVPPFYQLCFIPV
CYP2C9 inhib = inhibitors of human CYP2C9; P11712; CYP2C9 Supersomes, luciferin-H conversion, luminescence; inhibition, % at 5 µM; actives 20% (n = 96,000); AID 777;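 active = blocking of liver enzyme CYP2C9 beyond about 50% at 5 µM, limit read from the data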
PLAP activator = activators of human placental alkaline phosphatase. actives 1.2% (n = 96,000). P05187. activation fold at 20 µM. purified PLAP enzyme, luminescent substrate read-out; stronger effect = higher value. AID 696; in the data active = activation fold above about 2
CYP2C19 inhib = human CYP2C19 inhibition; AID 778; CYP2C19 Supersomes, luciferin-H EGE luminescence, 30 min; P33261; inhibition, % at 5 µM; actives 21% (n = 96,000);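 active = CYP2C19 inhibition above a set limit at 5 µM in the primary screen, cut at about 50% in these data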
Numbers stand for hits.

`CCOC(=O)CS(=O)(=O)c1nc(-c2ccccc2)cc(C(F)(F)F)n1` gave CYP2C19 act inactive, CYP2C9 act inactive, CYP2C9 inhib 59, PLAP activator inactive and CYP2C19 inhib inactive.
Cc1c(NC(=O)c2ccc3ncccc3c2)c(=O)n(-c2ccccc2)n1C was read as CYP2C19 act inactive, CYP2C9 act inactive, CYP2C9 inhib inactive, PLAP activator inactive and CYP2C19 inhib inactive.
For Cc1nc(SCC(=O)NCc2ccc(F)cc2)c2c(=O)n(C)c(=O)n(C)c2n1 the results were CYP2C19 act inactive, CYP2C9 act inactive, CYP2C9 inhib inactive, PLAP activator inactive and CYP2C19 inhib inactive.
For Cc1cccc(OCCCC(=O)NC(C)C)c1 the results were CYP2C19 act inactive, CYP2C9 act inactive, CYP2C9 inhib inactive, PLAP activator inactive and CYP2C19 inhib inactive.
Screening Fc1ccc(CNC(=S)Nc2ccc(Cl)cc2)cc1 returned CYP2C19 act inactive, CYP2C9 act inactive, CYP2C9 inhib inactive, PLAP activator inactive and CYP2C19 inhib 84.
`COc1ccc(OC(C)C(=O)Nc2cccc(OC)c2)cc1` (stereo not drawn) gave CYP2C19 act inactive, CYP2C9 act inactive, CYP2C9 inhib 74.9, PLAP activator inactive and CYP2C19 inhib 87.0.
CC(C)C(=O)NC(=S)NCC(=O)c1ccccc1 was read as CYP2C19 act inactive, CYP2C9 act inactive, CYP2C9 inhib inactive, PLAP activator inactive and CYP2C19 inhib inactive.
`CCOC(=O)CC(C#N)c1c[nH]c2ccccc12` (stereo not drawn) gave CYP2C19 act inactive, CYP2C9 act inactive, CYP2C9 inhib inactive, PLAP activator inactive and CYP2C19 inhib 70.
For CC(Oc1ccc(Cl)cc1Cl)C(=O)NCCCn1ccnc1 (stereo not drawn) the results were CYP2C19 act inactive, CYP2C9 act inactive, CYP2C9 inhib 98.6, PLAP activator inactive and CYP2C19 inhib 100.4.
Screening COc1ccc(-c2nc(CSCC(=O)NCCC3=CCCCC3)c(C)o2)cc1OC returned CYP2C19 act inactive, CYP2C9 act inactive, CYP2C9 inhib inactive, PLAP activator inactive and CYP2C19 inhib 60.
For CCOC(=O)c1oc2ccccc2c1CN1CCN(C(=O)c2ccccc2)CC1 the results were CYP2C19 act inactive, CYP2C9 act inactive, CYP2C9 inhib inactive, PLAP activator inactive and CYP2C19 inhib inactive.
Screening O=S(=O)(N1CCOCC1)n1cnc2ccccc21 returned CYP2C19 act inactive, CYP2C9 act inactive, CYP2C9 inhib inactive, PLAP activator inactive and CYP2C19 inhib inactive.
`CCOC(=O)c1oc2cccc(OC(C)=O)c2c1C` gave CYP2C19 act inactive, CYP2C9 act inactive, CYP2C9 inhib inactive, PLAP activator inactive and CYP2C19 inhib 76.
For CCn1c(SCC(=O)c2cc(C)n(C)c2C)nnc1-c1ccccc1 the results were CYP2C19 act inactive, CYP2C9 act inactive, CYP2C9 inhib inactive, PLAP activator inactive and CYP2C19 inhib 100.2.
Screening O=C(Nc1nccs1)c1ccc(CSc2nnnn2-c2ccccc2)cc1 returned CYP2C19 act inactive, CYP2C9 act inactive, CYP2C9 inhib 92, PLAP activator inactive and CYP2C19 inhib 92.
For C=CCn1c(CCNC(=O)c2ccc(Cl)c(Cl)c2)nnc1SCCOc1ccc(OC)cc1 the results were CYP2C19 act inactive, CYP2C9 act inactive, CYP2C9 inhib 60.1, PLAP activator inactive and CYP2C19 inhib inactive.
Nc1sc2c(c1C(=O)NC1CCS(=O)(=O)C1)CCC2 (stereo not drawn) was read as CYP2C19 act inactive, CYP2C9 act inactive, CYP2C9 inhib inactive, PLAP activator 2.3 and CYP2C19 inhib inactive.
Cc1cccc(C)c1N1C(=O)c2ccccc2C1=O was read as CYP2C19 act inactive, CYP2C9 act inactive, CYP2C9 inhib inactive, PLAP activator inactive and CYP2C19 inhib 54.3.
`Cc1cc(O)c(C(C)C)cc1NC1=NS(=O)(=O)c2ccccc21` gave CYP2C19 act inactive, CYP2C9 act inactive, CYP2C9 inhib inactive, PLAP activator inactive and CYP2C19 inhib inactive.
Cc1cc(Cl)ccc1OC(C)C(=O)NCCCCc1ccccc1 (stereo not drawn) was read as CYP2C19 act inactive, CYP2C9 act inactive, CYP2C9 inhib 55.9, PLAP activator inactive and CYP2C19 inhib inactive.
Screening Cc1ccc2nc(N/N=C\c3ccc([N+](=O)[O-])o3)nc(-c3ccccc3)c2c1 returned CYP2C19 act inactive, CYP2C9 act inactive, CYP2C9 inhib 87, PLAP activator inactive and CYP2C19 inhib 73.
For COc1ccc(CCNC(=O)CSc2nnc(Cc3csc(N)n3)n2C)cc1OC the results were CYP2C19 act inactive, CYP2C9 act inactive, CYP2C9 inhib 51.0, PLAP activator inactive and CYP2C19 inhib inactive.
For COc1cccc(C2=NOC(C(=O)Nc3cc(OC)c(OC)c(OC)c3)C2)c1 (stereo not drawn) the results were CYP2C19 act inactive, CYP2C9 act inactive, CYP2C9 inhib inactive, PLAP activator inactive and CYP2C19 inhib inactive.
CC(C)C(NC(=O)C12CC3CC(CC(C3)C1)C2)C(=O)O (stereo not drawn) was read as CYP2C19 act inactive, CYP2C9 act inactive, CYP2C9 inhib inactive, PLAP activator inactive and CYP2C19 inhib inactive.
CCCCC(=O)OCCNC(=O)c1cc2ccccc2oc1=O was read as CYP2C19 act inactive, CYP2C9 act inactive, CYP2C9 inhib inactive, PLAP activator inactive and CYP2C19 inhib 59.
Screening O=c1n(S(=O)(=O)c2cccc3cccnc23)c2ccccc2n1S(=O)(=O)c1cccc2cccnc12 returned CYP2C19 act inactive, CYP2C9 act inactive, CYP2C9 inhib inactive, PLAP activator inactive and CYP2C19 inhib inactive.
Screening CC(C)(C)C(=O)Cn1ncc(N2CCCC2)c(Br)c1=O returned CYP2C19 act inactive, CYP2C9 act inactive, CYP2C9 inhib inactive, PLAP activator inactive and CYP2C19 inhib inactive.
For COc1ccc2c(c1)sc1nc(-c3ccccc3)cn12 the results were CYP2C19 act inactive, CYP2C9 act inactive, CYP2C9 inhib 92, PLAP activator inactive and CYP2C19 inhib 82.
Screening Nc1c(C(=O)NC23CC4CC(CC(C4)C2)C3)sc2nc3c(c(C(F)(F)F)c12)CCC3 returned CYP2C19 act inactive, CYP2C9 act inactive, CYP2C9 inhib inactive, PLAP activator inactive and CYP2C19 inhib inactive.
Screening CSc1cccc(NC(=O)CN(C2CCCCC2)S(C)(=O)=O)c1 returned CYP2C19 act inactive, CYP2C9 act inactive, CYP2C9 inhib 71, PLAP activator inactive and CYP2C19 inhib 59.
`COc1ccc(/C=C2\N=C(SC)N(C)C2=O)cc1` gave CYP2C19 act inactive, CYP2C9 act inactive, CYP2C9 inhib inactive, PLAP activator inactive and CYP2C19 inhib 52.
`CCC(CO)NCCNC(CC)CO` (stereo not drawn) gave CYP2C19 act inactive, CYP2C9 act inactive, CYP2C9 inhib inactive, PLAP activator inactive and CYP2C19 inhib inactive.

Screening results (PubChem)
